# Source: publication PMC11006913
# Where a chain is given by its changes, count along the chain named.
# Assays:
# Test in all cases: PBM; 200 nM protein, PBS
# Conditions in all cases: dsDNA, one strand shown
# VENTX [1] = target: T1, VENTX (Homo sapiens, UniProt O95231 78-163, R121Q)
# T1 sequence: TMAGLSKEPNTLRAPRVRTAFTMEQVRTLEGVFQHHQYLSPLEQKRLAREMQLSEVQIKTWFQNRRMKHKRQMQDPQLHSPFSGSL
# VENTX [2] = target: T2, VENTX (Homo sapiens, UniProt O95231 78-163)
# T2 sequence: T1 sequence with Q44R
# HOXA7 [3] = target: HOXA7 (Homo sapiens, UniProt P31268 116-202)
# VENTX [4] = target: T3, VENTX (Homo sapiens, UniProt O95231 78-163, Y115F)
# T3 sequence: T1 sequence with Y38F, Q44R
# HOXA2 [5] = target: HOXA2 (Homo sapiens, UniProt O43364 129-215, R185T)
# ALX1 [6] = target: ALX1 (Homo sapiens, UniProt Q15699 118-204, L144V)
# ALX3 [7] = target: ALX3 (Homo sapiens, UniProt O95076 139-225, N203Q)
# PITX2 = PITX2 (Homo sapiens, UniProt Q99697 72-157)
# HOXA2 [8] = target: HOXA2 (Homo sapiens, UniProt O43364 129-215, R185K)
# ALX1 [9] = target: ALX1 (Homo sapiens, UniProt Q15699 118-204, L144R)
# ALX3 [10] = target: ALX3 (Homo sapiens, UniProt O95076 139-225)
# ALX3 [11] = target: ALX3 (Homo sapiens, UniProt O95076 139-225, L168Q)
# ALX3 [12] = target: ALX3 (Homo sapiens, UniProt O95076 139-225, L168V)
# HOXA2 [13] = target: HOXA2 (Homo sapiens, UniProt O43364 129-215, Y150S)
# HOXA7 [14] = target: HOXA7 (Homo sapiens, UniProt P31268 116-202, W177C)
# NKX3-2 [15] = target: NKX3-2 (Homo sapiens, UniProt P78367 192-278, P234S)
# ALX1 [16] = target: ALX1 (Homo sapiens, UniProt Q15699 118-204)
# ALX3 [17] = target: ALX3 (Homo sapiens, UniProt O95076 139-225, N203S)
# HOXA2 [18] = target: HOXA2 (Homo sapiens, UniProt O43364 129-215)
# NKX3-2 [19] = target: NKX3-2 (Homo sapiens, UniProt P78367 192-278)
# PRRX1 [20] = target: PRRX1 (Homo sapiens, UniProt P54821 80-166, F113S)
# PRRX1 [21] = target: PRRX1 (Homo sapiens, UniProt P54821 80-166)
# HOXC10 [22] = target: HOXC10 (Homo sapiens, UniProt Q9NYD6 254-340)
# HOXC10 [23] = target: HOXC10 (Homo sapiens, UniProt Q9NYD6 254-340, K271E)
# PAX4 [24] = target: T4, PAX4 (Homo sapiens, UniProt O43316 9-242, R200K)
# T4 sequence: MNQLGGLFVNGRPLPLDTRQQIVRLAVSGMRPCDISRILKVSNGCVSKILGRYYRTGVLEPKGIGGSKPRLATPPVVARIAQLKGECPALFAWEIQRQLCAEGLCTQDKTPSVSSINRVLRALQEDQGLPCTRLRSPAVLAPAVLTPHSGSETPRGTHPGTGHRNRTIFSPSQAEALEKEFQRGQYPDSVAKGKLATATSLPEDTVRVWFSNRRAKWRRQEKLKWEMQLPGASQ
# PAX4 [25] = target: T5, PAX4 (Homo sapiens, UniProt O43316 9-242)
# T5 sequence: T4 sequence with K192R
# MSX2 = MSX2 (Homo sapiens, UniProt P35548 130-214, R199I)
# PAX4 [26] = target: T6, PAX4 (Homo sapiens, UniProt O43316 9-242, R200Q)
# T6 sequence: T4 sequence with K192Q
# PAX4 [27] = target: T7, PAX4 (Homo sapiens, UniProt O43316 9-242, F177V)
# T7 sequence: T4 sequence with F169V, K192R
# PAX4 [28] = target: T8, PAX4 (Homo sapiens, UniProt O43316 9-242, F177Y)
# T8 sequence: T4 sequence with F169Y, K192R
# PAX4 [29] = target: T9, PAX4 (Homo sapiens, UniProt O43316 9-242, R227W)
# T9 sequence: T4 sequence with K192R, R219W
# Chain of HOXA7 (Homo sapiens, UniProt P31268 116-202) (P31268 116-202): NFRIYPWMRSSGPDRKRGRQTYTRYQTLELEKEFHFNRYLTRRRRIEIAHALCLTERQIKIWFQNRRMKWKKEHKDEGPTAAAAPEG
# Chain of HOXC10 (Homo sapiens, UniProt Q9NYD6 254-340, K271E) (Q9NYD6 254-340 K271E): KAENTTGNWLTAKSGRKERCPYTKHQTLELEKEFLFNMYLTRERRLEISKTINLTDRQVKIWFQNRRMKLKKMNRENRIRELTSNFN
# Chain of HOXC10 (Homo sapiens, UniProt Q9NYD6 254-340) (Q9NYD6 254-340): as the sequence (Q9NYD6 254-340 K271E) above, with E18K counted along it
# Chain of HOXA7 (Homo sapiens, UniProt P31268 116-202, W177C) (P31268 116-202 W177C): as the sequence (P31268 116-202) above, with W62C counted along it
# Chain of PRRX1 (Homo sapiens, UniProt P54821 80-166, F113S) (P54821 80-166 F113S): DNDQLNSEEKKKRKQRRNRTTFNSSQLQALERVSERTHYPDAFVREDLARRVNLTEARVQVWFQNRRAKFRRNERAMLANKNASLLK
# Chain of NKX3-2 (Homo sapiens, UniProt P78367 192-278, P234S) (P78367 192-278 P234S): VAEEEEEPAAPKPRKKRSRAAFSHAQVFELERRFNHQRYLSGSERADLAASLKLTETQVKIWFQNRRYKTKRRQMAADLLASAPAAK
# Chain of ALX3 (Homo sapiens, UniProt O95076 139-225, N203Q) (O95076 139-225 N203Q): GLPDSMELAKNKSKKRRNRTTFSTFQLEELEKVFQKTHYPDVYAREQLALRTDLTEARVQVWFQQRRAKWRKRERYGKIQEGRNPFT
# Chain of HOXA2 (Homo sapiens, UniProt O43364 129-215) (O43364 129-215): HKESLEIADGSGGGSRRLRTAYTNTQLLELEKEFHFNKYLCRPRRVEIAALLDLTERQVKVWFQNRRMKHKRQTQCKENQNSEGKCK
# Chain of HOXA2 (Homo sapiens, UniProt O43364 129-215, Y150S) (O43364 129-215 Y150S): as the sequence (O43364 129-215) above, with Y22S counted along it
# Chain of ALX3 (Homo sapiens, UniProt O95076 139-225, L168Q) (O95076 139-225 L168Q): as the sequence (O95076 139-225 N203Q) above, with L30Q, Q65N counted along it
# Chain of ALX1 (Homo sapiens, UniProt Q15699 118-204, L144V) (Q15699 118-204 L144V): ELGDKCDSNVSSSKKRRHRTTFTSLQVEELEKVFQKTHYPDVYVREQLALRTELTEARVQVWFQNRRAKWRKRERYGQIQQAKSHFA
# Chain of HOXA2 (Homo sapiens, UniProt O43364 129-215, R185T) (O43364 129-215 R185T): as the sequence (O43364 129-215) above, with R57T counted along it
# Chain of ALX3 (Homo sapiens, UniProt O95076 139-225, L168V) (O95076 139-225 L168V): as the sequence (O95076 139-225 N203Q) above, with L30V, Q65N counted along it
# Chain of PRRX1 (Homo sapiens, UniProt P54821 80-166) (P54821 80-166): as the sequence (P54821 80-166 F113S) above, with S34F counted along it
# Chain of ALX3 (Homo sapiens, UniProt O95076 139-225, N203S) (O95076 139-225 N203S): as the sequence (O95076 139-225 N203Q) above, with Q65S counted along it
# Chain of MSX2 (P35548 130-214 R199I): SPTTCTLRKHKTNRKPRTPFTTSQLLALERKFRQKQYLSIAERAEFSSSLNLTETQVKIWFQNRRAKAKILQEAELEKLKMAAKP
# Chain of ALX3 (Homo sapiens, UniProt O95076 139-225) (O95076 139-225): as the sequence (O95076 139-225 N203Q) above, with Q65N counted along it
# Chain of ALX1 (Homo sapiens, UniProt Q15699 118-204, L144R) (Q15699 118-204 L144R): as the sequence (Q15699 118-204 L144V) above, with V27R counted along it
# Chain of ALX1 (Homo sapiens, UniProt Q15699 118-204) (Q15699 118-204): as the sequence (Q15699 118-204 L144V) above, with V27L counted along it
# Chain of NKX3-2 (Homo sapiens, UniProt P78367 192-278) (P78367 192-278): as the sequence (P78367 192-278 P234S) above, with S43P counted along it
# Chain of HOXA2 (Homo sapiens, UniProt O43364 129-215, R185K) (O43364 129-215 R185K): as the sequence (O43364 129-215) above, with R57K counted along it
sequence,measurement,setting,value
CGGCCCCC,binding signal,VENTX [1],"8.06 upbm affinity estimate (log intensity, higher = more binding, comparable within an allelic series)"
same,binding signal,VENTX [2],"8.05 upbm affinity estimate (log intensity, higher = more binding, comparable within an allelic series)"
same,binding signal,HOXA7 [3],"8.26 upbm affinity estimate (log intensity, higher = more binding, comparable within an allelic series)"
same,binding signal,VENTX [4],"8.12 upbm affinity estimate (log intensity, higher = more binding, comparable within an allelic series)"
same,binding signal,HOXA2 [5],"7.13 upbm affinity estimate (log intensity, higher = more binding, comparable within an allelic series)"
same,binding signal,ALX1 [6],"6.51 upbm affinity estimate (log intensity, higher = more binding, comparable within an allelic series)"
same,binding signal,ALX3 [7],"7.78 upbm affinity estimate (log intensity, higher = more binding, comparable within an allelic series)"
same,binding signal,PITX2,"7.78 upbm affinity estimate (log intensity, higher = more binding, comparable within an allelic series)"
same,binding signal,HOXA2 [8],"9.86 upbm affinity estimate (log intensity, higher = more binding, comparable within an allelic series)"
same,binding signal,ALX1 [9],"6.5 upbm affinity estimate (log intensity, higher = more binding, comparable within an allelic series)"
same,binding signal,ALX3 [10],"7.73 upbm affinity estimate (log intensity, higher = more binding, comparable within an allelic series)"
same,binding signal,ALX3 [11],"7.68 upbm affinity estimate (log intensity, higher = more binding, comparable within an allelic series)"
same,binding signal,ALX3 [12],"7.67 upbm affinity estimate (log intensity, higher = more binding, comparable within an allelic series)"
same,binding signal,HOXA2 [13],"10.3 upbm affinity estimate (log intensity, higher = more binding, comparable within an allelic series)"
same,binding signal,HOXA7 [14],"8.35 upbm affinity estimate (log intensity, higher = more binding, comparable within an allelic series)"
same,binding signal,NKX3-2 [15],"10.4 upbm affinity estimate (log intensity, higher = more binding, comparable within an allelic series)"
same,binding signal,ALX1 [16],"6.49 upbm affinity estimate (log intensity, higher = more binding, comparable within an allelic series)"
same,binding signal,ALX3 [17],"7.76 upbm affinity estimate (log intensity, higher = more binding, comparable within an allelic series)"
same,binding signal,HOXA2 [18],"7.15 upbm affinity estimate (log intensity, higher = more binding, comparable within an allelic series)"
same,binding signal,NKX3-2 [19],"10.4 upbm affinity estimate (log intensity, higher = more binding, comparable within an allelic series)"
CCGAGTCC,binding signal,VENTX [1],"8.15 upbm affinity estimate (log intensity, higher = more binding, comparable within an allelic series)"
same,binding signal,VENTX [2],"8.13 upbm affinity estimate (log intensity, higher = more binding, comparable within an allelic series)"
same,binding signal,PRRX1 [20],"9.18 upbm affinity estimate (log intensity, higher = more binding, comparable within an allelic series)"
same,binding signal,VENTX [4],"8.08 upbm affinity estimate (log intensity, higher = more binding, comparable within an allelic series)"
same,binding signal,PRRX1 [21],"9.67 upbm affinity estimate (log intensity, higher = more binding, comparable within an allelic series)"
ATTAGGTG,binding signal,VENTX [1],"10.8 upbm affinity estimate (log intensity, higher = more binding, comparable within an allelic series)"
same,binding signal,VENTX [2],"11.2 upbm affinity estimate (log intensity, higher = more binding, comparable within an allelic series)"
same,binding signal,HOXA7 [3],"10 upbm affinity estimate (log intensity, higher = more binding, comparable within an allelic series)"
same,binding signal,VENTX [4],"10.5 upbm affinity estimate (log intensity, higher = more binding, comparable within an allelic series)"
same,binding signal,HOXA7 [14],"8.8 upbm affinity estimate (log intensity, higher = more binding, comparable within an allelic series)"
CCCCTCAG,binding signal,VENTX [1],"8.25 upbm affinity estimate (log intensity, higher = more binding, comparable within an allelic series)"
same,binding signal,VENTX [2],"8.19 upbm affinity estimate (log intensity, higher = more binding, comparable within an allelic series)"
same,binding signal,HOXC10 [22],"10.1 upbm affinity estimate (log intensity, higher = more binding, comparable within an allelic series)"
same,binding signal,VENTX [4],"8.01 upbm affinity estimate (log intensity, higher = more binding, comparable within an allelic series)"
same,binding signal,HOXC10 [23],"10.1 upbm affinity estimate (log intensity, higher = more binding, comparable within an allelic series)"
ACCAATCA,binding signal,VENTX [1],"9.98 upbm affinity estimate (log intensity, higher = more binding, comparable within an allelic series)"
same,binding signal,VENTX [2],"10.7 upbm affinity estimate (log intensity, higher = more binding, comparable within an allelic series)"
same,binding signal,PAX4 [24],"10.5 upbm affinity estimate (log intensity, higher = more binding, comparable within an allelic series)"
same,binding signal,PAX4 [25],"10.6 upbm affinity estimate (log intensity, higher = more binding, comparable within an allelic series)"
same,binding signal,MSX2,"10.9 upbm affinity estimate (log intensity, higher = more binding, comparable within an allelic series)"
same,binding signal,PAX4 [26],"10.7 upbm affinity estimate (log intensity, higher = more binding, comparable within an allelic series)"
same,binding signal,PAX4 [27],"9.96 upbm affinity estimate (log intensity, higher = more binding, comparable within an allelic series)"
same,binding signal,PAX4 [28],"10.1 upbm affinity estimate (log intensity, higher = more binding, comparable within an allelic series)"
same,binding signal,PAX4 [29],"10 upbm affinity estimate (log intensity, higher = more binding, comparable within an allelic series)"
GAGTTCCC,binding signal,VENTX [1],"8.1 upbm affinity estimate (log intensity, higher = more binding, comparable within an allelic series)"
same,binding signal,VENTX [2],"8.23 upbm affinity estimate (log intensity, higher = more binding, comparable within an allelic series)"
same,binding signal,HOXC10 [22],"9.93 upbm affinity estimate (log intensity, higher = more binding, comparable within an allelic series)"
same,binding signal,VENTX [4],"8.22 upbm affinity estimate (log intensity, higher = more binding, comparable within an allelic series)"
same,binding signal,HOXC10 [23],"10 upbm affinity estimate (log intensity, higher = more binding, comparable within an allelic series)"
CCAAGGGC,binding signal,VENTX [1],"8.09 upbm affinity estimate (log intensity, higher = more binding, comparable within an allelic series)"
same,binding signal,VENTX [2],"8.33 upbm affinity estimate (log intensity, higher = more binding, comparable within an allelic series)"
same,binding signal,VENTX [4],"8.21 upbm affinity estimate (log intensity, higher = more binding, comparable within an allelic series)"
